Reference: the supplement of paper PMC12669032

Experiments:
Experiment in all cases: growth AUC relative to DMSO control (median of replicates) (fraction); higher = more growth (less inhibition), active = hit call of the paper
Conditions in all cases: 20 µM; 24 h;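 active = AUC reduced over 20% with Padj below 0.05 in at least 2 of 3 replicates; inactive = otherwise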
Coprococcus comes = tested on: Coprococcus comes
Procedure, shortened: (§1)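 Area under the growth curve was normalised to the plate median of solvent-only wells, except on the industrial chemical plate, where row and column medians were used. Curves came from gut bacterial monocultures grown anaerobically at 37 °C in mGAM with 20 µM compound (1% DMSO), starting at OD600 0.05 and read at OD600 every hour for 24 h. The minimum OD of each curve was set to 0, and values are medians of three biological replicates grown on separate days.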

Escherichia coli ED1a = tested on: Escherichia coli ED1a
Procedure, shortened: as §1

Escherichia coli IAI1 = tested on: Escherichia coli IAI1
Procedure, shortened: as §1

Eubacterium rectale = tested on: Eubacterium rectale
Procedure, shortened: as §1

[1] = tested on: Fusobacterium nucleatum subsp. animalis
Procedure, shortened: as §1

Lactobacillus gasseri = tested on: Lactobacillus gasseri
Procedure, shortened: as §1

Lactobacillus paracasei = tested on: Lactobacillus paracasei
Procedure, shortened: as §1

Odoribacter splanchnicus = tested on: Odoribacter splanchnicus
Procedure, shortened: as §1

[2] = tested on: Parabacteroides distasonis
Procedure, shortened: as §1

Parabacteroides merdae = tested on: Parabacteroides merdae
Procedure, shortened: as §1

Roseburia intestinalis = tested on: Roseburia intestinalis
Procedure, shortened: as §1

Streptococcus salivarius = tested on: Streptococcus salivarius
Procedure, shortened: as §1

Measured: growth AUC

COP(=O)(OC)C(O)C(Cl)(Cl)Cl (stereo unspecified)
inactive: Coprococcus comes 1.03 | Escherichia coli ED1a 1.02 | Escherichia coli IAI1 1.01 | Eubacterium rectale 1.08 | [1] 0.973 | Lactobacillus gasseri 1 | Lactobacillus paracasei 1.02 | Odoribacter splanchnicus 0.965 | [2] 1.04 | Parabacteroides merdae 1 | Roseburia intestinalis 1 | Streptococcus salivarius 1.02

CC(CCl)OP(=O)(OC(C)CCl)OC(C)CCl (mixture of isomers)
inactive: Coprococcus comes 0.999 | Escherichia coli ED1a 0.973 | Escherichia coli IAI1 0.984 | Eubacterium rectale 1.08 | [1] 1.08 | Lactobacillus gasseri 0.851 | Lactobacillus paracasei 1.01 | Odoribacter splanchnicus 1.01 | [2] 0.94 | Parabacteroides merdae 0.976 | Roseburia intestinalis 0.967 | Streptococcus salivarius 1.01

C=C(C)CN(CC)c1c([N+](=O)[O-])cc(C(F)(F)F)cc1[N+](=O)[O-]
inactive: Coprococcus comes 0.985 | Escherichia coli ED1a 0.921 | Escherichia coli IAI1 0.968 | Eubacterium rectale 0.921 | [1] 0.912 | Lactobacillus gasseri 1.03 | Lactobacillus paracasei 1.14 | Odoribacter splanchnicus 1.01 | [2] 1.02 | Parabacteroides merdae 1.01 | Roseburia intestinalis 1.01 | Streptococcus salivarius 0.989

CCOP(=O)(OCC)O/C(=C\Cl)c1ccc(Cl)cc1Cl
inactive: Coprococcus comes 0.994 | Escherichia coli ED1a 0.984 | Escherichia coli IAI1 1.01 | Eubacterium rectale 0.899 | [1] 0.987 | Lactobacillus gasseri 1.06 | Lactobacillus paracasei 1.02 | Odoribacter splanchnicus 0.972 | Parabacteroides merdae 0.945 | Roseburia intestinalis 1.06 | Streptococcus salivarius 0.982
active: [2] 0.725

COC(=O)c1ccccc1S(=O)(=O)NC(=O)Nc1nc(C)nc(OC)n1
inactive: Coprococcus comes 0.975 | Escherichia coli ED1a 0.963 | Escherichia coli IAI1 0.958 | Eubacterium rectale 1.05 | [1] 0.913 | Lactobacillus gasseri 0.934 | Lactobacillus paracasei 0.933 | Odoribacter splanchnicus 1.07 | [2] 0.977 | Parabacteroides merdae 0.962 | Roseburia intestinalis 0.978 | Streptococcus salivarius 0.935

Clc1ccc(Cl)c(Cl)c1
inactive: Coprococcus comes 0.919 | Escherichia coli ED1a 0.996 | Escherichia coli IAI1 0.974 | Eubacterium rectale 1.1 | [1] 1.11 | Lactobacillus gasseri 0.86 | Lactobacillus paracasei 0.943 | Odoribacter splanchnicus 0.983 | [2] 0.95 | Parabacteroides merdae 1.02 | Roseburia intestinalis 0.989 | Streptococcus salivarius 1.01

ClC1=C(Cl)C2(Cl)C3C4C=CC(C4)C3C1(Cl)C2(Cl)Cl (stereo unspecified)
inactive: Coprococcus comes 1.02 | Escherichia coli ED1a 0.996 | Escherichia coli IAI1 1.02 | Eubacterium rectale 0.986 | [1] 1 | Lactobacillus gasseri 0.955 | Lactobacillus paracasei 0.997 | Odoribacter splanchnicus 1.05 | [2] 1.05 | Parabacteroides merdae 1.02 | Roseburia intestinalis 0.987 | Streptococcus salivarius 0.995

CNC(=O)ON=C(CSC)C(C)(C)C
inactive: Coprococcus comes 0.968 | Escherichia coli ED1a 1.01 | Escherichia coli IAI1 1 | Eubacterium rectale 0.981 | [1] 1.01 | Lactobacillus gasseri 1.03 | Lactobacillus paracasei 0.985 | Odoribacter splanchnicus 0.983 | [2] 1.02 | Parabacteroides merdae 1.02 | Roseburia intestinalis 1.02 | Streptococcus salivarius 1.02

O=C(NC(=O)c1c(F)cccc1F)Nc1ccc(CO/N=C(\c2ccc(Cl)cc2)C2CC2)cc1
inactive: Coprococcus comes 0.988 | Escherichia coli ED1a 1 | Escherichia coli IAI1 0.986 | Eubacterium rectale 0.952 | [1] 0.997 | Lactobacillus gasseri 0.963 | Lactobacillus paracasei 0.962 | Odoribacter splanchnicus 1.01 | [2] 1.04 | Parabacteroides merdae 0.975 | Roseburia intestinalis 0.968 | Streptococcus salivarius 0.996

CN(C)C(CSS(=O)(=O)c1ccccc1)CSS(=O)(=O)c1ccccc1
inactive: Coprococcus comes 1.03 | Escherichia coli ED1a 0.97 | Escherichia coli IAI1 1.01 | Eubacterium rectale 1.53 | [1] 0.932 | Lactobacillus gasseri 0.85 | Lactobacillus paracasei 0.95 | Odoribacter splanchnicus 0.98 | [2] 0.95 | Parabacteroides merdae 0.992 | Roseburia intestinalis 1.02 | Streptococcus salivarius 0.973

C/C(=N/Nc1nc(C)cc(C)n1)c1ccccc1C
inactive: Coprococcus comes 0.957 | Escherichia coli ED1a 1.02 | Escherichia coli IAI1 1.04 | [1] 1.16 | Lactobacillus gasseri 0.994 | Lactobacillus paracasei 1.1 | Odoribacter splanchnicus 0.666 | [2] 1.07 | Parabacteroides merdae 1.07 | Streptococcus salivarius 0.999
active: Eubacterium rectale 0.495 | Roseburia intestinalis 0.715

CCOC(=O)C(Cl)Cc1cc(-n2nc(C)n(C(F)F)c2=O)c(F)cc1Cl (stereo unspecified)
inactive: Coprococcus comes 0.963 | Escherichia coli ED1a 0.986 | Escherichia coli IAI1 0.941 | Eubacterium rectale 0.794 | [1] 0.987 | Lactobacillus gasseri 1.01 | Lactobacillus paracasei 0.966 | Odoribacter splanchnicus 0.988 | [2] 0.963 | Parabacteroides merdae 0.925 | Roseburia intestinalis 1.03 | Streptococcus salivarius 1.03

CCS(=O)Cc1ccccc1OC(=O)NC (stereo unspecified)
inactive: Coprococcus comes 1.01 | Escherichia coli ED1a 0.977 | Escherichia coli IAI1 0.971 | Eubacterium rectale 1.11 | [1] 1.05 | Lactobacillus gasseri 0.854 | Lactobacillus paracasei 1.01 | Odoribacter splanchnicus 0.975 | [2] 0.8 | Parabacteroides merdae 0.997 | Roseburia intestinalis 1.02 | Streptococcus salivarius 0.987

Cc1cc(Cl)ccc1OC(C)C(=O)O (stereo unspecified)
inactive: Coprococcus comes 0.984 | Escherichia coli ED1a 1.01 | Escherichia coli IAI1 1.02 | Eubacterium rectale 0.978 | [1] 0.945 | Lactobacillus gasseri 1.12 | Lactobacillus paracasei 0.945 | Odoribacter splanchnicus 0.942 | [2] 0.966 | Parabacteroides merdae 1.02 | Roseburia intestinalis 1.03 | Streptococcus salivarius 1.01

c1coc(-c2nc3ccccc3[nH]2)c1
inactive: Coprococcus comes 1.02 | Escherichia coli ED1a 1.01 | Escherichia coli IAI1 0.986 | Eubacterium rectale 1.09 | [1] 0.985 | Lactobacillus gasseri 0.949 | Lactobacillus paracasei 0.997 | Odoribacter splanchnicus 0.879 | [2] 0.977 | Parabacteroides merdae 0.961 | Roseburia intestinalis 1.04 | Streptococcus salivarius 0.984

CC1=C(C(=O)Nc2ccccc2)SCCO1
inactive: Coprococcus comes 0.998 | Escherichia coli ED1a 1 | Escherichia coli IAI1 1.04 | Eubacterium rectale 1.06 | [1] 1.09 | Lactobacillus gasseri 0.993 | Lactobacillus paracasei 1.04 | Odoribacter splanchnicus 0.985 | [2] 1 | Parabacteroides merdae 1.01 | Roseburia intestinalis 1.08 | Streptococcus salivarius 1.08

Nc1ccc(Cl)cc1
inactive: Coprococcus comes 1.03 | Escherichia coli ED1a 1.02 | Escherichia coli IAI1 1 | Eubacterium rectale 1.05 | [1] 1.08 | Lactobacillus gasseri 0.939 | Lactobacillus paracasei 0.955 | Odoribacter splanchnicus 1.1 | [2] 1.05 | Parabacteroides merdae 1.02 | Roseburia intestinalis 0.963 | Streptococcus salivarius 1.01

CCOC(=O)c1cn2nc(OP(=S)(OCC)OCC)cc2nc1C
inactive: Coprococcus comes 0.952 | Escherichia coli ED1a 0.981 | Escherichia coli IAI1 0.97 | Eubacterium rectale 1.13 | [1] 0.938 | Lactobacillus gasseri 0.908 | Lactobacillus paracasei 0.911 | Parabacteroides merdae 0.909 | Roseburia intestinalis 0.981 | Streptococcus salivarius 0.981
active: Odoribacter splanchnicus 0.692 | [2] 0.662

COP(=S)(OC)Oc1c(Cl)cc(C)cc1Cl
inactive: Coprococcus comes 0.99 | Escherichia coli ED1a 0.983 | Escherichia coli IAI1 0.99 | Eubacterium rectale 1 | [1] 0.971 | Lactobacillus gasseri 0.925 | Lactobacillus paracasei 1.06 | Odoribacter splanchnicus 0.97 | [2] 0.96 | Parabacteroides merdae 0.998 | Roseburia intestinalis 0.912 | Streptococcus salivarius 0.972

O=c1oc2ccccc2c(O)c1C1CC(c2ccc(-c3ccc(Br)cc3)cc2)Cc2ccccc21 (stereo unspecified)
active: Eubacterium rectale 0.567 | Lactobacillus gasseri 0.652 | Lactobacillus paracasei 0.714 | [2] 0.126 | Parabacteroides merdae 0.00968 | Roseburia intestinalis 0.345 | Streptococcus salivarius 0.393
inactive: Coprococcus comes 0.856 | Escherichia coli ED1a 0.998 | Escherichia coli IAI1 1 | [1] 0.96 | Odoribacter splanchnicus 0.99

COP(=S)(NC(C)C)Oc1ccc(C)cc1[N+](=O)[O-] (stereo unspecified)
inactive: Coprococcus comes 1.03 | Escherichia coli ED1a 0.997 | Escherichia coli IAI1 0.996 | Eubacterium rectale 0.933 | [1] 1.06 | Lactobacillus gasseri 1.03 | Lactobacillus paracasei 1.06 | Odoribacter splanchnicus 0.998 | [2] 0.972 | Parabacteroides merdae 0.973 | Roseburia intestinalis 1.01 | Streptococcus salivarius 1.02

CC(COc1ccc(Oc2ccccc2)cc1)Oc1ccccn1 (stereo unspecified)
inactive: Coprococcus comes 0.962 | Escherichia coli ED1a 0.999 | Escherichia coli IAI1 0.968 | Eubacterium rectale 1.04 | [1] 0.97 | Lactobacillus gasseri 0.989 | Lactobacillus paracasei 0.939 | Odoribacter splanchnicus 1.03 | [2] 0.979 | Parabacteroides merdae 0.929 | Roseburia intestinalis 0.94 | Streptococcus salivarius 1.01

CCc1ccc(C(=O)NN(C(=O)c2cc(C)cc(C)c2)C(C)(C)C)cc1
inactive: Coprococcus comes 0.987 | Escherichia coli ED1a 1.01 | Escherichia coli IAI1 0.999 | Eubacterium rectale 0.937 | [1] 0.882 | Lactobacillus gasseri 0.98 | Lactobacillus paracasei 1.04 | Odoribacter splanchnicus 0.926 | [2] 1.03 | Parabacteroides merdae 0.945 | Roseburia intestinalis 0.945 | Streptococcus salivarius 0.952
